# Experimental data reported in PubChem BioAssay AID623892 (Vanderbilt Specialized Chemistry Center, 2012).
# A number with no mark means an inactive call.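 The calls were made as follows: active = potentiator with a glutamate EC50 fold shift of at least 2, or antagonist at 0.5 or below; inactive = fold shift between 0.5 and 2.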
# Biological target: Metabotropic glutamate receptor 8 (Rattus norvegicus) (UniProt P70579)
# Assay: mGlu8 glutamate response modulation check – cell-based, rat, thallium flux, selectivity assay for mGlu4 lead optimization, profiling panel (AID 623892)
# Conditions: HEK cells rat mGlu8, thallium flux, at 10 µM
# Metabotropic glutamate receptor 8 (Rattus norvegicus), sequence (P70579 whole entry, looked up): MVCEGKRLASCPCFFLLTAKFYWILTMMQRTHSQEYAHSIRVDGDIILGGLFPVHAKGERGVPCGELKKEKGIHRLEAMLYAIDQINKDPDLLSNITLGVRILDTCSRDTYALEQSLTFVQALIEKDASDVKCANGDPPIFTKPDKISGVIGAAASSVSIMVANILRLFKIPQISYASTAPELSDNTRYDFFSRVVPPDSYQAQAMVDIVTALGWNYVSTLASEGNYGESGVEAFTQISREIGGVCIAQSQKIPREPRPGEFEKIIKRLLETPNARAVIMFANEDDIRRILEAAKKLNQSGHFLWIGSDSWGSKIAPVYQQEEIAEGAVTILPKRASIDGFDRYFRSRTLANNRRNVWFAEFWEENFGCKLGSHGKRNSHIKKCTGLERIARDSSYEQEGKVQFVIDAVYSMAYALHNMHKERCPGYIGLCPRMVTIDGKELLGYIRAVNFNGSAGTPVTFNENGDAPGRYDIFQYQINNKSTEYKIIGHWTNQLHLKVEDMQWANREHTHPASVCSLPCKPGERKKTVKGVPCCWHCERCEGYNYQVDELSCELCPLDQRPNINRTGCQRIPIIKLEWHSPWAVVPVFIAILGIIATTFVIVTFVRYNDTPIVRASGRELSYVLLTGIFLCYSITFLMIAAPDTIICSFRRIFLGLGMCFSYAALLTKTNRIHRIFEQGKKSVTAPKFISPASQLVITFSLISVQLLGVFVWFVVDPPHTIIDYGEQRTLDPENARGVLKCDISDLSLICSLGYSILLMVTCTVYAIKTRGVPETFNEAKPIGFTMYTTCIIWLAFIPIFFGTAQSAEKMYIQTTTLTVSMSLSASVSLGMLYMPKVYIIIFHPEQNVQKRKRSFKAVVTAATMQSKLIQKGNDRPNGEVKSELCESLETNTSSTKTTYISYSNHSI
compound,measurement,value
O=C(Nc1cccc(Cl)c1)c1ccccn1,fold shift of glutamate EC50,1.47
